Active and inactive are the calls of the source. Where a call stands in place of a potency, no number is given. Calls follow the shape of the full dose curve.
Each molecule was assayed against Estrogen receptor (Homo sapiens) (UniProt P03372) (assay: qHTS assay to identify small molecule agonists of the estrogen receptor alpha (ER-alpha) signaling pathway in the presence of an antagonist (AID 1259383; also: top concentration of the series differs between compounds; nearly all actives have a fitted effect of over 15% in size)). Details: VM7Luc4E2 cells, ERE-luciferase, +ICI-182,780, 22 h; series mostly up to 92.4 µM.
Estrogen receptor (Homo sapiens), sequence (P03372 whole entry, looked up): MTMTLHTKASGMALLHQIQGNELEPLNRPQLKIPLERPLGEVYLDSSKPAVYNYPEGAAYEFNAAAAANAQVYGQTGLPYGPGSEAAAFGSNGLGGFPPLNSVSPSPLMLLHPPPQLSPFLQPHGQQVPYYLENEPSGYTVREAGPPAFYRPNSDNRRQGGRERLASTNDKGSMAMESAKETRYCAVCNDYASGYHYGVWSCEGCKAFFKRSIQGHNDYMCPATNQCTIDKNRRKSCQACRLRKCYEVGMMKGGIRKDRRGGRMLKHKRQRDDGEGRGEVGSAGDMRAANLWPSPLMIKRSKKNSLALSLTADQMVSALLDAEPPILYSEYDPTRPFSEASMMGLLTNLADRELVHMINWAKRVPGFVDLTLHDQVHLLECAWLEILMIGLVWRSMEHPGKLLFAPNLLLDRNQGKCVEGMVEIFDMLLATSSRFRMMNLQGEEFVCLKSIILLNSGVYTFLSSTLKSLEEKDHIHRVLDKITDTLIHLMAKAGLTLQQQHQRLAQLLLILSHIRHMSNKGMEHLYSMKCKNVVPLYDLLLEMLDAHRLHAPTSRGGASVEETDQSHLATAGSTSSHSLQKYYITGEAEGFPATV
In short: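 Readout was ERE-driven luciferase luminescence in VM7Luc4E2 cells, which express full-length ER-alpha endogenously. Compounds were tested at 15 concentrations for 22hr alongside 10.0nM ICI-182,780 (final concentration).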
COC1=C(OC)C(=O)C(CCCCCCCCCCO)=C(C)C1=O was tested, and the Potency was “inactive”. With NC(=S)NC(N)=S the Potency was “inactive”. In the case of CC(=O)OCC=C(C)C, the Potency is reported as “inactive”. With CCCCCCCC/C=C\CCCCCCCCN the Potency was “inactive”. With CC(C)=CCNc1ncnc2c1ncn2[C@@H]1O[C@H](CO)[C@@H](O)[C@H]1O the Potency was “inactive”. CN(C)CCN1CCN(c2cccc(Cl)c2)C1=O was tested, and the Potency was “inactive”. For CC(C)OC(=O)C(O)(CC(=O)O)CC(=O)O, the Potency was “inactive”. Cc1cccc(C)c1NC(=O)c1ccc(N)cc1 was tested, and the Potency was “inactive”. CCOC(=O)NNc1ccc(N(CC)CC(C)O)nn1 (stereo not drawn) was tested, and the Potency was “inactive”. In the case of CC1(C)[C@@H](O)CC[C@]2(C)[C@H]3C(=O)C=C4[C@@H]5C[C@@](C)(C(=O)O)CC[C@]5(C)CC[C@@]4(C)[C@]3(C)CC[C@@H]12, the Potency is reported as “inactive”. In the case of O=C(O)Cc1ccccc1Nc1c(Cl)cccc1Cl, the Potency is reported as “inactive”. c1ccsc1 was tested, and the Potency was “inactive”. In the case of NC(=O)c1cccc([N+](=O)[O-])c1, the Potency is reported as “inactive”. CCc1cccc(CC)c1NC(=O)CN(CC(=O)O)CC(=O)O was tested, and the Potency was “inactive”. In the case of CCN(CC)c1ccc2c(-c3ccc(S(=O)(=O)O)cc3S(=O)(=O)[O-])c3ccc(=[N+](CC)CC)cc-3oc2c1, the Potency is reported as “inactive”. In the case of COc1c(C)c2c(c(O)c1C/C=C(\C)CCC(=O)OCCN1CCOCC1)C(=O)OC2, the Potency is reported as “inactive”. With Nc1cc(Cl)c(O)c(Cl)c1 the Potency was “inactive”. For CCCc1ccc(OCC(=O)N2CCN(C(=O)COc3ccc(CCC)cc3OC)CC2)c(OC)c1, the Potency was “inactive”. For ClCCl, the Potency was “inactive”. For CCCCCCOC(=O)C(C)CC (stereo not drawn), the Potency was “inactive”. For COC(=O)Nc1nc2ccc(C(=O)c3ccccc3)cc2[nH]1, the Potency was “inactive”. With CCOc1ccc2ccccc2c1C(=O)N[C@@H]1C(=O)N2[C@@H]1SC(C)(C)[C@@H]2C(=O)O the Potency was “inactive”. For O[C@@H]([C@H](O)[C@H](O)CBr)[C@H](O)CBr, the Potency was “inactive”.
